# Screening results from PubChem.
# HCMV inh – inhibitors of human cytomegalovirus | HFF cells, HCMV-luciferase reporter, 72 h; hits give low values | activity change, negative = inhibition, % at 57.5 µM | hit rate 4.5% among 410,000; in the data active = activity change below about -60%; inconclusive = no clear call, values can overlap the other calls; inactive = above about -39%
#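 Steps: HFFs plated, 16 h 37C; compounds added; HCMV-luciferase added to MOI 1 PFU/cell; 72 h 37C; OneGlo reagent, 5 min room temperature; luminescence read, normalized to controls.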
# FMDV antiviral – antivirals against foot and mouth disease virus; Potency, µM (series often up to 57.9 µM), inactives show at the highest dose activity change, negative = inhibition, actives largely listed as inhibitors; FMDV antiviral cell-based qHTS; hit rate 1.2% among 410,000; calls by dose curve; tested in HEK293T cells; also: read-out not given here; potency is read from the fitted curve at half-maximal effect; nearly all actives have a fitted effect of over 45% in size
# Vaccinia Venus – inhibitors of vaccinia virus (Venus reporter); hit rate 0.46% among 330,000; AID 720580; Vaccinia virus Venus reporter expression, fluorescence; Potency, µM (doses to about 36.5 µM), for the others: top-dose activity change, negative = inhibition, usual class: inhibitors; calls by dose curve; tested in A549 cells; also: potency is read from the fitted curve at half-maximal effect; nearly all actives have a fitted effect of over 30% in size
# FBPA Giardia inh – Giardia lamblia aldolase inhibition; A8B2U2; purified Giardia FBPA; Potency, µM (series often up to 59.6 µM), without a hit: top-dose activity, negative = inhibition, most hits filed as inhibitors; hit rate 0.71% among 290,000; also: potency is read from the fitted curve at half-maximal effect; nearly all actives have a fitted effect of over 55% in size
# Target sequence (A8B2U2 whole entry, looked up): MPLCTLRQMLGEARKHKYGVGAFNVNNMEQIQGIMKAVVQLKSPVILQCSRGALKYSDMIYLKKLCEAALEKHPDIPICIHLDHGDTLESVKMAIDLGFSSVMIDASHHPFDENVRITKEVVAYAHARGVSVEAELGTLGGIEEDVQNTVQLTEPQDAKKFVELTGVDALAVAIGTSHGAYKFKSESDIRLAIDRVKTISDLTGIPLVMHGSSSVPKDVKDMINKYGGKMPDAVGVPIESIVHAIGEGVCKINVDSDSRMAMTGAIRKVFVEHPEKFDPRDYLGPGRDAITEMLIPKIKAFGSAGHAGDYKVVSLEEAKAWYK
#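 40 nM FBPA preincubated 10 min at RT with compound (up to 57.5 uM final), then substrate plus GAPDH/TPI/NAD/arsenate coupling and diaphorase/resazurin added. Fluorescence read after 20 min at RT, 525/598 nm.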
# Vaccinia mCherry – vaccinia inhibition (mCherry reporter); AID 720579; Vaccinia virus mCherry reporter infection, fluorescence; hit rate 0.63% among 310,000; Potency, µM (top dose mostly 36.5 µM), without a hit: at the top dose activity change, negative = inhibition, usual class: inhibitors; calls by dose curve; tested in A549 cells; also: potency is read from the fitted curve at half-maximal effect; nearly all actives have a fitted effect of over 35% in size
# HCV inh – blocks hepatitis C virus | hit rate 3.4% among 340,000 | Huh7.5.1 HCVcc-Cre infection, luciferase reporter, 44 h | AID 651820 | Potency, µM (series often up to 41.8 µM), for the others: at the highest dose activity change, negative = inhibition, most hits filed as inhibitors; also: potency is read from the fitted curve at half-maximal effect
#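 Cells seeded at 1,000/well and cultured 4 h, then compounds added followed by HCVcc-Cre virus (~0.5 moi). After 44 h further culture, luciferase substrate was added, plates held 15 min at room temperature, and luminescence read for 15 sec.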
# The depositor's hits bear a star; i = inactive; ? = inconclusive; . = no result shown; [ ] = remark or other dose. Rows were chosen to be rich in hits. Some 7.5% of all compounds tested hit in one or more screens of this group. Unless noted, calls follow the shape of the dose curve; as a rule, active = well fitted curve in the direction sought with a large enough effect; inconclusive = small, poorly fitted or top-dose-only effect, or another doubt; inactive = no such curve, though single readings can be large; an effect the other way counts as inactive or inconclusive. % is scaled to controls: 0 for no effect and ±100 for the full control effect.
SMILES,HCMV inh,FMDV antiviral,Vaccinia Venus,FBPA Giardia inh,Vaccinia mCherry,HCV inh
N#C/C(=C/c1cn(-c2ccccc2)nc1-c1cccc(OCc2ccc(F)cc2)c1)C(=O)NCCCn1ccnc1,13,-7%,?,4%,-24%,5.6µM*
CC(C)CN(C(=O)CN1CCCCCC1)c1c(N)n(CC(C)C)c(=O)[nH]c1=O,52,15%,-6%,14%,i,11%
COc1cc(=O)n2c(c1C(=O)N(C)Cc1nonc1C)CCN(Cc1ccccc1F)CC2,.,-7%,1%,.,-2%,.
OC(c1ccccc1)(c1ccc(Cl)cc1)C1CN2CCC1CC2 (stereo not drawn),39,0%,?,1%,-3%,2.8µM*
COc1ccc2cc(C(=O)C3CCCN(Cc4cnc(C)s4)C3)ccc2c1 (stereo not drawn),-78*,0%,-27%,-16%,-15%,11µM*
Cc1ccc(C(=O)Nc2nnc(SCc3cc(=O)c4c(C)ccc(C)c4[nH]3)s2)cc1,1,-26%,-18%,.,-25%,.
CCOC(=O)N1CCC2(CC1)NC(=O)c1ccccc1N2,-15,-12%,2%,.,-3%,.
COc1ccc2cc(CN(CC3CCCO3)C(=S)Nc3ccccc3)c(=O)[nH]c2c1 (stereo not drawn),-73*,0%,?,-8%,-13%,?
Fc1ccc(NC(=S)Nc2cccc3ccccc23)cc1F,-71*,6%,.,?,.,?
O=c1oc2ccc(Br)cc2cc1-c1csc(-c2ccccc2)n1,2,-7%,-10%,.,-9%,.
COc1cc(OC)cc(C(=O)NNC(=O)c2ccc3ccccc3n2)c1,-75*,2%,?,.,?,?
Cc1oc(-c2cccc(NC(=O)c3ccccn3)c2)nc1CNC(=O)C#Cc1ccccc1,.,16%,-16%,.,-3%,.
CCOC(=O)c1c(-c2ccc(C)cc2)csc1NC(=O)CCN1CC(C)OC(C)C1 (stereo not drawn),1,28µM*,-26%,?,-21%,-27%
COc1cccc(Cn2ccn(-c3ccc(F)cc3)c(=O)c2=O)c1,-19,-10%,-6%,.,-6%,.
O=C(COc1ccccc1-c1ccccc1)N/N=C/c1ccc2ccccc2c1,-100*,-12%,?,9%,-29%,?
Cc1cc(Cn2nnnc2-c2ccncc2)cc(C)c1O,26,-15%,-21%,2%,-11%,0%
COc1ccccc1-c1cc(N(C)Cc2ccco2)ncn1,.,-13%,.,-4%,.,.
O=P(COCCCCCOCP(=O)(c1ccccc1)c1ccccc1)(c1ccccc1)c1ccccc1,-4,-22%,.,1%,.,?
Cc1ccc(S(=O)(=O)CCC(=O)NCCN2C(=O)S/C(=C\c3ccccc3)C2=O)cc1,-26,?,-19%,8%,-3%,?
Cc1cccc(N2CCN(CC(=O)Nc3ccc(S(=O)(=O)N4CCOCC4)cc3)CC2)c1C,-67*,?,.,.,.,10µM*
CCOCCOC(=O)c1ccc2c(c1)N(Cc1ccccc1C#N)C(=O)c1ccccc1S2(=O)=O,-2,-10%,-17%,.,-6%,.
O=C(NCCc1ccccc1)C(c1ccc(F)cc1)N(C(=O)c1csnn1)C1CC1 (stereo not drawn),-9,0%,3%,-2%,-24%,3%
Cc1ccc2nc(CCl)[n+]([O-])c(-c3ccccc3)c2c1,17,28µM*,-15%,-16%,-15%,?
O=C(Nc1ccc(NC(=O)c2ccco2)nc1)c1cccnc1,107,-7%,3%,5%,-9%,12%
COC(=O)c1sccc1NC(=O)Nc1ccc(Cl)c(Cl)c1,-71*,36%,-20%,1%,.,?
SMILES,HCMV inh,FMDV antiviral,Vaccinia Venus,FBPA Giardia inh,Vaccinia mCherry,HCV inh
CN(c1ccc(OC(=O)c2ccc(-n3cncn3)c([N+](=O)[O-])c2)cc1)S(=O)(=O)c1ccccc1,45,-3%,.,.,.,-13%
O=c1oc2ccccc2cc1-c1csc(Cc2nc(-c3ccc(Br)cc3)cs2)n1,-99*,-16%,.,17%,.,?
CCc1ccc(OCCCSc2nc(-c3ccc(C(C)(C)C)cc3)nc3cc(=O)[nH]n23)cc1,-84*,-18%,-17%,.,-6%,.
COc1ccc(-c2nc(CN3CCN(Cc4cccc(Cl)c4)CC3)c(C)o2)cc1,33,0%,.,-1%,.,-13%
O=C(Nc1ccc(F)c(Cl)c1)Nc1csc2ccccc12,-98*,10%,-7%[7.34 µM],-12%,i[7.34 µM],?
Cc1ccc(S(=O)(=O)N(C)C)cc1NC(=S)NC1CCCC(C)C1C (stereo not drawn),?,?,-15%,-14%,-3%,?
CCC(C(=O)NCc1ccccc1)n1ncn2c(cc3occc32)c1=O (stereo not drawn),6,8%,5%,.,-3%,.
Cc1cc(=O)[nH]c2ccc([N+](=O)[O-])cc12,.,.,-12%,.,-10%,.
CCn1nc(C)c(Br)c1C(=O)Sc1ccccc1Cl,-5,22µM*,-3%[7.34 µM],-9%,i[7.34 µM],10%
CCCn1c(=O)c2sccc2n2c(CCCC(=O)Nc3ccc(C)c(F)c3)nnc12,?,-20%,2%,.,-5%,.
O=C(NC1CCCc2ccccc21)c1cn2ccccc2n1 (stereo not drawn),5,43%,.,-4%,.,?
CCOC(=O)c1cccc(Nc2nc(-c3cccnc3)nc3ccccc23)c1,-21,28µM*,22µM*,-19%,.,?
Cc1ccc(NS(=O)(=O)c2ccc3c(c2)CC(=O)N3)cc1F,-62*,44%,-11%,.,-23%,18%
COc1ccc(Sc2ccc(/C=C3\C(=O)NN(c4ccccc4)C3=O)o2)cc1,-14,40µM*,3%,3%,i,-1%
COCCn1c(/C=C/c2ccccc2)nc2ccccc21,6,66%,-24%,-29%,-14%,33%
CC(C)COc1ccc(-c2nnc(-c3ccncc3)o2)cc1,79,36%,.,8%,.,?
